In PubChem BioAssay (NCATS) one finds Potency data, which are given here for ten compounds.

Inconclusive results are not listed. The source made the active and inactive calls. Unless noted, calls come from the whole dose curve; as a rule, active = well fitted inhibition curve with a large enough effect; inconclusive = small, poorly fitted or top-dose-only effect; inactive = no such curve, though single readings can be large or run the other way.

The target in test [1] is Aldehyde dehydrogenase, mitochondrial (Homo sapiens) (UniProt P05091). Nature of the test: qHTS for Inhibitors of the Aldehyde Dehydrogenase Family (ALDH2) Confirmatory screens (AID 2061303; active = well fitted inhibition curve with a large enough effect; title and protocol of this record describe different tests; note: nearly all actives have a fitted effect of over 45% in size; note: potency is the fitted concentration of half-maximal effect). To be noted: ALDH inhibition qHTS; series mostly up to 45.4 µM.
The nature of test [2]: qHTS for Inhibitors of the Aldehyde Dehydrogenase Family (ALDH1A2, ALDH1A3, ALDH2, ALDH3A1) (AID 2061307). For Potency: test system not described further here; potency is the fitted concentration of half-maximal effect. Note: nearly all actives have a fitted effect of over 50% in size. To be noted: ALDH inhibition qHTS; series mostly up to 50.3 µM. (Quantitative high-throughput screening tests each substance at several concentrations.)
Test [3] has as its target Retinaldehyde dehydrogenase 3 (Homo sapiens) (UniProt P47895). Nature of the test: qHTS for Inhibitors of the Aldehyde Dehydrogenase Family (ALDH1A3) Confirmatory screens (AID 2061311). Note: nearly all actives have a fitted effect of over 60% in size. Note: potency is the fitted concentration of half-maximal effect. As to conditions: ALDH inhibition qHTS; series mostly up to 46 µM.
Test [4] has as its target Retinal dehydrogenase 2 (Homo sapiens) (UniProt O94788). The experiment in a line: qHTS for Inhibitors of the Aldehyde Dehydrogenase Family (ALDH1A2) Confirmation screens (AID 2061314). Note: nearly all actives have a fitted effect of over 65% in size. Note: potency is the fitted concentration of half-maximal effect. To be noted: ALDH1A2 enzyme inhibition qHTS confirmation; series mostly up to 45.9 µM.
Test [5] addresses Retinaldehyde dehydrogenase 3 (Homo sapiens) (UniProt P47895). Nature of the test: qHTS for Inhibitors of the Aldehyde Dehydrogenase Family (ALDH1A3) Primary screen (AID 2061315). To be noted: ALDH inhibition qHTS; series mostly up to 56 µM.
For test [6], the target named is Aldehyde dehydrogenase 1A1 (Homo sapiens) (UniProt P00352). Nature of the test: qHTS for Inhibitors of the Aldehyde Dehydrogenase Family (ALDH1A1) Confirmatory screens (AID 2061316). Note: nearly all actives have a fitted effect of over 65% in size. Note: potency is the fitted concentration of half-maximal effect. As to conditions: ALDH inhibition qHTS; series mostly up to 47.3 µM.

Turning to `O=C(C1CCN(Cc2ccccc2-c2ccccc2F)CC1)N1CCC(Cc2ccccc2)CC1`, the Potency in test [1] is 3.16 µM (active). Also, the Potency result in test [2], in test [3] and in test [4] was “inactive” in each case.
For `O=Cc1c(-c2ccccc2)no[n+]1[O-]`, the Potency was 14.2 µM (active) in test [1]; 0.565 µM (active) in test [2]; 4 µM (active) in test [3]; 11.3 µM (active) in test [4]; 0.504 µM (active) in test [6]. For the same compound, the Potency result in test [5] was “inactive”.
Consider `Cc1ccc(C(=O)N2CCC(CCC(=O)N3CCCCC3)CC2)cc1`, for which the Potency result in test [1], in test [2], in test [3] and in test [4] was “inactive” throughout.
In the case of `Cc1cccc(CNc2ccnc(-c3cccc4ccccc34)n2)c1`, the Potency result in test [1], in test [2], in test [3], in test [4], in test [5] and in test [6] was “inactive” throughout.
Take `COc1ccc(C2Nc3ccccc3C(=O)N2CC(C)(C)C)cc1COc1ccc(NC(C)=O)cc1` (stereo not drawn): the Potency was 11.2 µM (active) in test [1]; 1.59 µM (active) in test [2]; 15.8 µM (active) in test [3]; 31.6 µM (active) in test [4]; 25.2 µM (active) in test [6]. In addition, in test [5], the Potency result was “inactive”.
Turning to `N#Cc1c(-c2ccc3c(c2)OCO3)no[n+]1[O-]`, the Potency result in test [1], in test [3], in test [5] and in test [6] was “inactive” each time. Moreover, the figures for the Potency in test [2] and in test [4] were 1.13 µM (active) and 10.1 µM (active), respectively.
Turning to `Clc1cccc(-c2ccc(C3Nc4cccc5cccc(c45)N3)o2)c1`, the Potency in test [1] was 5.04 µM (active); in test [2], 10.1 µM (active); in test [3], 1.59 µM (active); in test [4], 11.3 µM (active).
In the case of `CC1CCN(c2ccc(CNC(=O)CC3CCOCC3)cc2)CC1`, the Potency result in test [1] and in test [2] was “inactive” each time. In addition, the Potency in test [3] is 10 µM (active).
Take `CCn1cc2nc(SCc3cccc(C)c3)n(CCc3ccccc3)c(=O)c2n1`: the Potency in test [1] was 28.2 µM (active); in test [2] it was 3.98 µM (active); in test [3], 1.26 µM (active); in test [4], 3.24 µM (active).
Consider `O=C1Cc2cc(C(=O)c3ccco3)ccc2N1`, for which the Potency in test [1] is 1.01 µM (active); in test [2], 0.565 µM (active); in test [3], 0.896 µM (active); in test [4], 2.52 µM (active). Besides, in test [5], the Potency result is “inactive”.
